Tests used:
Assay in all cases: log2 ratio of Biotin-Ahx-Ub-VS probe labelling (fragment/DMSO); higher = less target engagement (more negative = stronger competition), active = hit call of the paper (q ≤ 0.05, log2 ratio ≤ -1)
Conditions in all cases: compound concentration: 200 uM; treatment time: 3 h
[1] = target: T1, USP42 (UniProt Q9H9J4)
T1 sequence (whole entry): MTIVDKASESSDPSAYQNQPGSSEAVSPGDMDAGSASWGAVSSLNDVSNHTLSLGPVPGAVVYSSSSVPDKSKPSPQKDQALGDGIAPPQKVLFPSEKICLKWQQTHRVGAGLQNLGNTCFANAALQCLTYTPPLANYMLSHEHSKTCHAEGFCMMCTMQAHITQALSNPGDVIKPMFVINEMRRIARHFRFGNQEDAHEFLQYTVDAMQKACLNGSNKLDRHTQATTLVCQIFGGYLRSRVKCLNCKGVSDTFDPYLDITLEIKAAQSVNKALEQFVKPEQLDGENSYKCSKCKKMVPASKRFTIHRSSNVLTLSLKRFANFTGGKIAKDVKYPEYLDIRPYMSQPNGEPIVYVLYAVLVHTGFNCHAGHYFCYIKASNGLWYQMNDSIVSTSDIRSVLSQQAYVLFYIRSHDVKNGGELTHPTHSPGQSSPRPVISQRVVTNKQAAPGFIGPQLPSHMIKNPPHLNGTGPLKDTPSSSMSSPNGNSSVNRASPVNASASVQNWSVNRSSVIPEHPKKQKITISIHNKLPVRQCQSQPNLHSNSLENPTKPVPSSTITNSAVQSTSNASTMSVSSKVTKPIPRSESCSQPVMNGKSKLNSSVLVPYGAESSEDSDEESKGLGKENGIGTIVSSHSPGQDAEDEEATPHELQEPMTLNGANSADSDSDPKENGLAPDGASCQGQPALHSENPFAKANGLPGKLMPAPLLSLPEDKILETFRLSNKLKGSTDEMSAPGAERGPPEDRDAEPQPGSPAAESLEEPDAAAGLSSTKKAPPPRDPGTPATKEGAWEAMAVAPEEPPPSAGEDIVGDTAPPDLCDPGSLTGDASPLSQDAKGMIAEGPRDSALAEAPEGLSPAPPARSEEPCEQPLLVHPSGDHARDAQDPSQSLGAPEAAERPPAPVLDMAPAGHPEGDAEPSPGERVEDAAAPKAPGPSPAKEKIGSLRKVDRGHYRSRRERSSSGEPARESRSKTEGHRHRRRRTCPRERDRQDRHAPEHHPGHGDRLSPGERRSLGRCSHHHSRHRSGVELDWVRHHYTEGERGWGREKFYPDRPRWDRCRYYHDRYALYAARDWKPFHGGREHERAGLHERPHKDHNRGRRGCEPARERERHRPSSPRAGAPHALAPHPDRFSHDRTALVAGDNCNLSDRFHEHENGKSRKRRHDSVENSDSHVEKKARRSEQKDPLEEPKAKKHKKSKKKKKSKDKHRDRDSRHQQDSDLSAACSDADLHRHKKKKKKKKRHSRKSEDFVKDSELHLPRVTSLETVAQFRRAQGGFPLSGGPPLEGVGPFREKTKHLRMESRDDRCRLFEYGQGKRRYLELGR
In short: (§1)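 Labelled DUBs from HEK293T lysate were NeutrAvidin-enriched, digested with LysC and trypsin, and run by diaPASEF LC-MS/MS. Before that, each 495 µg sample in Tris/CHAPS/IGEPAL buffer with protease inhibitors was treated in triplicate with fragment at 200 µM or vehicle for 3 h, then with Biotin-Ahx-Ub-VS at 0.5 µM final for 1 h. Values are average log2 ratios of fragment over vehicle by unpaired t-test, based on global-median-normalised Spectronaut label-free quantities from proteins with ≥2 unique peptides.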

[2] = target: USP46 (UniProt P62068)
USP46, sequence (P62068 whole entry): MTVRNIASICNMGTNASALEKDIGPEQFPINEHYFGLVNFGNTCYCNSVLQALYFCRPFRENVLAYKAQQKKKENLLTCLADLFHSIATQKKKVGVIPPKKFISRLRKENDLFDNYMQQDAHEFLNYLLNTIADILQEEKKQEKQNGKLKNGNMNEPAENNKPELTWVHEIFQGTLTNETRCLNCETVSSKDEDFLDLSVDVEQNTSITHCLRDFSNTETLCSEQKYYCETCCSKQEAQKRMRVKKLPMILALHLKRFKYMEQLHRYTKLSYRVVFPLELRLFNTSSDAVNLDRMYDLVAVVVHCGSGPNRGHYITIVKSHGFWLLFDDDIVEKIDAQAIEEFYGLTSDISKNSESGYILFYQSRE
In short: as §1

[3] = target: T2, USP47 (UniProt Q96K76)
T2 sequence (whole entry): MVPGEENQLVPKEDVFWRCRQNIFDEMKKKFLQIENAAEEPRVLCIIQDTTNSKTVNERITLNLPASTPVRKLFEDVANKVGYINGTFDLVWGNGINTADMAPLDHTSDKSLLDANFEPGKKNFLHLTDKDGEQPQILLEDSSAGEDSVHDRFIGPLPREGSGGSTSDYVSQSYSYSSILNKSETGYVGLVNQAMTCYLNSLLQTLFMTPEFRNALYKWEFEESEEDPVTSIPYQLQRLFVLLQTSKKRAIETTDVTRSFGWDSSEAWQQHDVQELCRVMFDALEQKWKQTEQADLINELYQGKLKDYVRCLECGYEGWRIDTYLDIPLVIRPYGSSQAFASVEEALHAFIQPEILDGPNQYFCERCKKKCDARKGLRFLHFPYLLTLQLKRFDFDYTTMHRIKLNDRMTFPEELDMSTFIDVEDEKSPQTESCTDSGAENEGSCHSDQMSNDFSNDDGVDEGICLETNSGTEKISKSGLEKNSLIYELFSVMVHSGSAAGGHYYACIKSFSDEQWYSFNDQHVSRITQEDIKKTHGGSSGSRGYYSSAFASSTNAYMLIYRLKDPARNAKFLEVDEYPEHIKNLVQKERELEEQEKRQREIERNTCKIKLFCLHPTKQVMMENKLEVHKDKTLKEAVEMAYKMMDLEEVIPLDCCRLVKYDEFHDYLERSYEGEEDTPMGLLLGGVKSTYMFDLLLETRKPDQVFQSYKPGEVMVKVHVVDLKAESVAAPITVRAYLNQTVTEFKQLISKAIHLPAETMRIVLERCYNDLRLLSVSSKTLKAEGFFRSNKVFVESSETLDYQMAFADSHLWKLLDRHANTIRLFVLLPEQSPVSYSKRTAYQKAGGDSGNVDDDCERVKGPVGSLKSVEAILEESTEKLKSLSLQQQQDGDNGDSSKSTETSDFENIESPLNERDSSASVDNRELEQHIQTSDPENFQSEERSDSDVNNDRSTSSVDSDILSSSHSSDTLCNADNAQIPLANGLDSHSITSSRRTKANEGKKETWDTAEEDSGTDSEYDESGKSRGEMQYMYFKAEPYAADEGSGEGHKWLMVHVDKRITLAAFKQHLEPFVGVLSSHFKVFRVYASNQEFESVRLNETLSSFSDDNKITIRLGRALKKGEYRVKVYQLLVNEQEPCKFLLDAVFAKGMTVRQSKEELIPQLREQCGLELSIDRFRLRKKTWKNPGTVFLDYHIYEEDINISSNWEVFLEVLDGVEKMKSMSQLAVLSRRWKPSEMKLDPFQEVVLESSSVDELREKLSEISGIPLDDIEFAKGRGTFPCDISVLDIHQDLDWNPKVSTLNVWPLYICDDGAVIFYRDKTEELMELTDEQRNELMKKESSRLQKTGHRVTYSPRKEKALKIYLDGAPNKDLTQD
In short: as §1

[4] = target: T3, USP48 (UniProt Q86UV5)
T3 sequence (whole entry): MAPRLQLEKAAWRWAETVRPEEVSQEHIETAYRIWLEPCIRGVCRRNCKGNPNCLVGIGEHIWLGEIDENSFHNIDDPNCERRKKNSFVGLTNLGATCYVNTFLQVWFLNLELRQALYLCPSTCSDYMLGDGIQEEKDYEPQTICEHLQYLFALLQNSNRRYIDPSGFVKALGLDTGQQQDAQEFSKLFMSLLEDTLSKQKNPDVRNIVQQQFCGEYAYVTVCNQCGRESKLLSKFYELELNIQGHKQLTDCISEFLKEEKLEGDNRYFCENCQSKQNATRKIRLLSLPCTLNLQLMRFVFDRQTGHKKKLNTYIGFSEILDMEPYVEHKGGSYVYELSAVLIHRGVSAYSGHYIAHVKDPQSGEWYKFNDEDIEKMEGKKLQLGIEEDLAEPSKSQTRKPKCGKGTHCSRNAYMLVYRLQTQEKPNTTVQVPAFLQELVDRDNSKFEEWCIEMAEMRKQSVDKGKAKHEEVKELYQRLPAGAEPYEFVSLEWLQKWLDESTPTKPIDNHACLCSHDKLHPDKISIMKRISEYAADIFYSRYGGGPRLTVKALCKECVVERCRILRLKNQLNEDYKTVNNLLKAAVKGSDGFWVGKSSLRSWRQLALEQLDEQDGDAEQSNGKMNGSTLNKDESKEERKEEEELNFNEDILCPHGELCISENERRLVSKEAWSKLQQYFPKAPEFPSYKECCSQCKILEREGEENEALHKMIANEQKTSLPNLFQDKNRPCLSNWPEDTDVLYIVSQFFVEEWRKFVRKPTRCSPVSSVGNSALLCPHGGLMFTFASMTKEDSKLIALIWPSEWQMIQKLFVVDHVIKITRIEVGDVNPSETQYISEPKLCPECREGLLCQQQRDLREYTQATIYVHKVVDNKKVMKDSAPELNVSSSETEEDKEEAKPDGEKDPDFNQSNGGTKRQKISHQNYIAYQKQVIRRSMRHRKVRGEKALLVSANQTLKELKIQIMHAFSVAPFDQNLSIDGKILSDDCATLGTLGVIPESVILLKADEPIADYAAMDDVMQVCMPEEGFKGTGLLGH
In short: as §1

[5] = target: T4, USP5 (UniProt P45974)
T4 sequence (whole entry): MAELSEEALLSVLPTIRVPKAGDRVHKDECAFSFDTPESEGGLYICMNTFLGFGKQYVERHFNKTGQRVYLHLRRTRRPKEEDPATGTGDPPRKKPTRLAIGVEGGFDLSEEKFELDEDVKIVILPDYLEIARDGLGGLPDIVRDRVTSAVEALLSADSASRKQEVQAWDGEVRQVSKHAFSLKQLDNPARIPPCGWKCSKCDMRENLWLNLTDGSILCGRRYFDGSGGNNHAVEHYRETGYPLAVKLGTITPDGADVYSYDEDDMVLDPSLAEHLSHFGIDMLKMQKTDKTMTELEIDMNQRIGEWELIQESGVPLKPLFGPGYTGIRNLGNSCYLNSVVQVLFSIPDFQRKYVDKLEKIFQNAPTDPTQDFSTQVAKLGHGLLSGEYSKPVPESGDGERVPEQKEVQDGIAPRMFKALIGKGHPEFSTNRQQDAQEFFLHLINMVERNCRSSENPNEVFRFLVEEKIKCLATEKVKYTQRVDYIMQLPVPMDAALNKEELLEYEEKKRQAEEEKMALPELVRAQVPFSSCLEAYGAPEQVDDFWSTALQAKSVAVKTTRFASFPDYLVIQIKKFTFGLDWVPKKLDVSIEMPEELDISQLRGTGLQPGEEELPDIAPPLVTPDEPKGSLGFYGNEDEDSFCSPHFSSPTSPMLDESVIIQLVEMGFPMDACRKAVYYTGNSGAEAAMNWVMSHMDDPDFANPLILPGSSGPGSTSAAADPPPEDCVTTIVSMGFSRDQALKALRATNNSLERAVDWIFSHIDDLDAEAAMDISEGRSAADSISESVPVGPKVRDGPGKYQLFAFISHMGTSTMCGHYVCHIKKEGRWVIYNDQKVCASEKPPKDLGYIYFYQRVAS
In short: as §1

[6] = target: USP54 (UniProt Q70EL1)
USP54, sequence (Q70EL1 whole entry): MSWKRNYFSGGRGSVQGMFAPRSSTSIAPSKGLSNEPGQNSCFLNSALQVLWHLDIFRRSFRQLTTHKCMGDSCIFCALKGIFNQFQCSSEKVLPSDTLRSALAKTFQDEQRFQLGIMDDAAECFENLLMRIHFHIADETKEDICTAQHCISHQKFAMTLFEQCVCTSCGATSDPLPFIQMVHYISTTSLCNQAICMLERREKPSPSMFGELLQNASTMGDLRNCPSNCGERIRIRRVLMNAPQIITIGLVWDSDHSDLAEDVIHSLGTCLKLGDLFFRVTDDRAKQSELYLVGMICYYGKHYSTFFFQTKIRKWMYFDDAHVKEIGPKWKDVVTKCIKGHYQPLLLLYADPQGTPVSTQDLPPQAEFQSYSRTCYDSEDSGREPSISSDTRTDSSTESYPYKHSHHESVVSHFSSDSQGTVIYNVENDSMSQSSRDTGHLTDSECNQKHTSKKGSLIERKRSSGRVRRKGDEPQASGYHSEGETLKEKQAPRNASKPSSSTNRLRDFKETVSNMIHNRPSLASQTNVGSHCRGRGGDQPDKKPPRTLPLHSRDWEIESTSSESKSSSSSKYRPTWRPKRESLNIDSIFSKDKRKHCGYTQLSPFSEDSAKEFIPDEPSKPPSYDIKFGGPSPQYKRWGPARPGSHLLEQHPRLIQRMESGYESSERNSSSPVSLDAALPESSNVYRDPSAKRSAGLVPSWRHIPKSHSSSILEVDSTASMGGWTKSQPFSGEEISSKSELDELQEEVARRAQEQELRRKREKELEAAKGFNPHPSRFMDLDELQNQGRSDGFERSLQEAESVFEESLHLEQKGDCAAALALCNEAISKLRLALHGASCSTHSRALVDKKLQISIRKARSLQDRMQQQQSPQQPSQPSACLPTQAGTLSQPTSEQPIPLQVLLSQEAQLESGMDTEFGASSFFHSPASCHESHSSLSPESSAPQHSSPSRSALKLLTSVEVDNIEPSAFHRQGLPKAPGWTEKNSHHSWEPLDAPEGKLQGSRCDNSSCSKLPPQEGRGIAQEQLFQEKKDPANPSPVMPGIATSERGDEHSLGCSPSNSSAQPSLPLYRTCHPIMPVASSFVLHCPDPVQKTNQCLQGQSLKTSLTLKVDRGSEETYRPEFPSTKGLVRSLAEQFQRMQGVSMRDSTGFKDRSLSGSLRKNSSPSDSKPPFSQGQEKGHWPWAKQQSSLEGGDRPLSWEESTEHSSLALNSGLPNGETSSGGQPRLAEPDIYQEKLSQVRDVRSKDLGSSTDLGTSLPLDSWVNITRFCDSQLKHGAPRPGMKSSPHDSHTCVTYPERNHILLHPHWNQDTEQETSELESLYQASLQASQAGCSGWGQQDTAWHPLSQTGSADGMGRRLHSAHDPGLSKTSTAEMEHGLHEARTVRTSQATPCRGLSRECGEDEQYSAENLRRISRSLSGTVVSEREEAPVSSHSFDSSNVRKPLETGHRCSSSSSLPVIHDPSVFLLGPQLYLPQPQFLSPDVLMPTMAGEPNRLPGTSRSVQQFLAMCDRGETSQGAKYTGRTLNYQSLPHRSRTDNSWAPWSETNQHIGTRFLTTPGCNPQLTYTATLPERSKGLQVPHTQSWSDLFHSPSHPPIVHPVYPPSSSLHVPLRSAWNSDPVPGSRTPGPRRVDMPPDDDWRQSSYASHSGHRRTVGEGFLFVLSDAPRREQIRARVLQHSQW
In short: as §1

[7] = target: USP7 (UniProt Q93009)
USP7, sequence (Q93009 whole entry, looked up): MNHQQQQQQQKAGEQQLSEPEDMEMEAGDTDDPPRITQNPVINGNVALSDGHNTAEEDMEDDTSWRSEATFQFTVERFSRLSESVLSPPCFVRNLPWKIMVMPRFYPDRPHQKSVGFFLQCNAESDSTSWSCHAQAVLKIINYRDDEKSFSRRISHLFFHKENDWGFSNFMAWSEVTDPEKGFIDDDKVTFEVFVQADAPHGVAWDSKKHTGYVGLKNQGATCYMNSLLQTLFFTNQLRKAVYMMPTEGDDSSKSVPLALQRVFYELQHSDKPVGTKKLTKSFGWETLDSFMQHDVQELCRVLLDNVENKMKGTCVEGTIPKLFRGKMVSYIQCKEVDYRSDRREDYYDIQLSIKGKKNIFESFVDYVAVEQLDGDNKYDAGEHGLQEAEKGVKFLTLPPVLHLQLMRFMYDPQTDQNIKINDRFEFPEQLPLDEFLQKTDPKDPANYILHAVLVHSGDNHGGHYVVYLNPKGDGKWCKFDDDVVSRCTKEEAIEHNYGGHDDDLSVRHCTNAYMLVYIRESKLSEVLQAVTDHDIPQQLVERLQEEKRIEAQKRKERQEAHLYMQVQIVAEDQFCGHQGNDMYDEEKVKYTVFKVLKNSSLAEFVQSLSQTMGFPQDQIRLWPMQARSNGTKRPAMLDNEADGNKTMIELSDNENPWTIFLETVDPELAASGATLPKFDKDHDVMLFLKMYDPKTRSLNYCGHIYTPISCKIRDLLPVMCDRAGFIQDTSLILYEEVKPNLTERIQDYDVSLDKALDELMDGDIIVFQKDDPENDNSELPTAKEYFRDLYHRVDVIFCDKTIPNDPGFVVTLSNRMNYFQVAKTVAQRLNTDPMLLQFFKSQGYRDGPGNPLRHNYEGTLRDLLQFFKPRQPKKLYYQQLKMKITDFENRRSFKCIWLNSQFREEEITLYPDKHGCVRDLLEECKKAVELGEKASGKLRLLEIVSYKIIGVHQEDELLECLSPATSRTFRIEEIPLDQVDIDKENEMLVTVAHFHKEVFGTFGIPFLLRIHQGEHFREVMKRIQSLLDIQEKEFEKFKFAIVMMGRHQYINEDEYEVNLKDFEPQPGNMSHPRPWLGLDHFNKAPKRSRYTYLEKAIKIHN
In short: as §1

[8] = target: T5, USP8 (UniProt P40818)
T5 sequence (whole entry): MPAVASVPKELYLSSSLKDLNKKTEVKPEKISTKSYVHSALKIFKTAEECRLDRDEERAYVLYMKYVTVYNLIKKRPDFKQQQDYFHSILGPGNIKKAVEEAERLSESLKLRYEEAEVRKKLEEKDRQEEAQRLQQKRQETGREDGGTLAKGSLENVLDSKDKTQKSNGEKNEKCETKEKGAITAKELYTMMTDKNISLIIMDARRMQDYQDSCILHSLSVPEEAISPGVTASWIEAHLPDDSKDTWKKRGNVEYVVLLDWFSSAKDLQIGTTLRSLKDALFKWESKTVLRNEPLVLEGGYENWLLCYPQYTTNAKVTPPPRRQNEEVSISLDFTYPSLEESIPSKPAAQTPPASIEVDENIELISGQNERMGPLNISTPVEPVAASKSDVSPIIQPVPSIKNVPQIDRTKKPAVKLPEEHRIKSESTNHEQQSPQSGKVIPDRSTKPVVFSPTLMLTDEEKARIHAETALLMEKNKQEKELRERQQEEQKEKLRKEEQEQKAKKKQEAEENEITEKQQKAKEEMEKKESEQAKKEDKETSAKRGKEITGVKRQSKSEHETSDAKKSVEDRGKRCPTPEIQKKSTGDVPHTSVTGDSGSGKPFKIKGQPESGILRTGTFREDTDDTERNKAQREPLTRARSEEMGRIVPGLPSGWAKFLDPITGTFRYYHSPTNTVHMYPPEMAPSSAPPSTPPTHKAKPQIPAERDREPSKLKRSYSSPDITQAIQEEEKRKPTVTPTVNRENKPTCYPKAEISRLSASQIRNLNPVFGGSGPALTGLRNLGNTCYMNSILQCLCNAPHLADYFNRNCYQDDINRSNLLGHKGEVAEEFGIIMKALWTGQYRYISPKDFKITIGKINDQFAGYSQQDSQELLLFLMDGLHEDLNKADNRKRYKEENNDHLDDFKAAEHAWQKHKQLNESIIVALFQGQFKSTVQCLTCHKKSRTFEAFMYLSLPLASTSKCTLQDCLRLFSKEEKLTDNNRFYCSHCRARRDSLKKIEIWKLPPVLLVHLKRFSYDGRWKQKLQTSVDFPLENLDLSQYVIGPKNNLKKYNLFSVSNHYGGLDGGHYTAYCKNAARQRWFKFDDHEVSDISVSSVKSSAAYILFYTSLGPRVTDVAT
In short: as §1

[9] = target: USP9X (UniProt Q93008)
In short: as §1

[10] = target: UniProt O00487
UniProt O00487, sequence (O00487 whole entry): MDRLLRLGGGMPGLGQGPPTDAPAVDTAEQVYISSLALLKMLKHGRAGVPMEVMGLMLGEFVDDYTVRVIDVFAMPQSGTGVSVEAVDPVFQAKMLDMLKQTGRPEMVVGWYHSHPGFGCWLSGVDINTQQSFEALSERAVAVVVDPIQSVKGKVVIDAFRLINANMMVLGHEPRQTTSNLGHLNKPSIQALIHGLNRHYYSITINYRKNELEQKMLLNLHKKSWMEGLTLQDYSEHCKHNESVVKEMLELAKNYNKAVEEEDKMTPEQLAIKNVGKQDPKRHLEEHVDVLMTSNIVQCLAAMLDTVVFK
In short: as §1

Measured: log2 ratio of Biotin-Ahx-Ub-VS probe labelling

O=C(CCl)Nc1ccc(F)cc1F
inactive: [1] -0.555 | [2] -0.0216 | [3] -0.211 | [4] -0.0331 | [5] -0.0493 | [6] 0.615 | [7] -0.0738 | [8] -0.257 | [9] -0.218 | [10] -0.099
